Source: the supplement of paper PMC11732987, “Enantioselective OTUD7B fragment discovery through chemoproteomics screening and high-throughput optimisation” (Communications Chemistry, 2025)

Experiments:
Experiment in all cases: log2 ratio of Biotin-Ahx-Ub-VS probe labelling (fragment/DMSO); higher = less target engagement (more negative = stronger competition), active = hit call of the paper (q ≤ 0.05, log2 ratio ≤ -1)
Conditions in all cases: compound concentration: 200 uM; treatment time: 3 h
USP16 = USP16 (UniProt Q9Y5T5)
USP16, sequence (Q9Y5T5 whole entry, looked up, the tested form may be a part): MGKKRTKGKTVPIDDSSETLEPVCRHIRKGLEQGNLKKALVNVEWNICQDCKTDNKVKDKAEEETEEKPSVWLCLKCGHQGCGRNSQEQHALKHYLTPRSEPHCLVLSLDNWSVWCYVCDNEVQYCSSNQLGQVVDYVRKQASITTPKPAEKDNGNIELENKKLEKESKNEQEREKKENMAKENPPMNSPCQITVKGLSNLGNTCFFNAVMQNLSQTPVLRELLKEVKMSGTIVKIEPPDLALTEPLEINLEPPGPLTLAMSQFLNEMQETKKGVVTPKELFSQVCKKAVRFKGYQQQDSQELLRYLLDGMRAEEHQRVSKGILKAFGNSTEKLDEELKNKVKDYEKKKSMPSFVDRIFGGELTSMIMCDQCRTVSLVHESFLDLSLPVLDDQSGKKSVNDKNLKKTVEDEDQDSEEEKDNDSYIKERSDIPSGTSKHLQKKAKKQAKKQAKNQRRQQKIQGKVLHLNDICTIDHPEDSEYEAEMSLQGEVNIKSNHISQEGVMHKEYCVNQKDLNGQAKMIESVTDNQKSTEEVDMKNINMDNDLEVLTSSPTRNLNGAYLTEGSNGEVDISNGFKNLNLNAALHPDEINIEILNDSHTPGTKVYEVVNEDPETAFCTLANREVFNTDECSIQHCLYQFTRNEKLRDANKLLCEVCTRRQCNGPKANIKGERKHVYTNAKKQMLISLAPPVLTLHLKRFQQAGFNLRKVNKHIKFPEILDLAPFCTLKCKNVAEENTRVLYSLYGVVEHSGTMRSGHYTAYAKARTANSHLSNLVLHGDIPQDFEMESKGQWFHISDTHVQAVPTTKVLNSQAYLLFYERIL
Procedure, shortened: (§1)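 Labelled DUBs were enriched with NeutrAvidin, digested with LysC and trypsin, and run by diaPASEF LC-MS/MS. The labelling used Biotin-Ahx-Ub-VS at 0.5 µM final for 1 h on HEK293T lysate (495 µg per sample) previously treated in triplicate with fragment at 200 µM or vehicle for 3 h. Values are average log2 fragment/vehicle ratios by unpaired t-test on global-median-normalised Spectronaut quantities of proteins with ≥2 unique peptides.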

USP19 = target: T1, USP19 (UniProt O94966)
T1 sequence (whole entry): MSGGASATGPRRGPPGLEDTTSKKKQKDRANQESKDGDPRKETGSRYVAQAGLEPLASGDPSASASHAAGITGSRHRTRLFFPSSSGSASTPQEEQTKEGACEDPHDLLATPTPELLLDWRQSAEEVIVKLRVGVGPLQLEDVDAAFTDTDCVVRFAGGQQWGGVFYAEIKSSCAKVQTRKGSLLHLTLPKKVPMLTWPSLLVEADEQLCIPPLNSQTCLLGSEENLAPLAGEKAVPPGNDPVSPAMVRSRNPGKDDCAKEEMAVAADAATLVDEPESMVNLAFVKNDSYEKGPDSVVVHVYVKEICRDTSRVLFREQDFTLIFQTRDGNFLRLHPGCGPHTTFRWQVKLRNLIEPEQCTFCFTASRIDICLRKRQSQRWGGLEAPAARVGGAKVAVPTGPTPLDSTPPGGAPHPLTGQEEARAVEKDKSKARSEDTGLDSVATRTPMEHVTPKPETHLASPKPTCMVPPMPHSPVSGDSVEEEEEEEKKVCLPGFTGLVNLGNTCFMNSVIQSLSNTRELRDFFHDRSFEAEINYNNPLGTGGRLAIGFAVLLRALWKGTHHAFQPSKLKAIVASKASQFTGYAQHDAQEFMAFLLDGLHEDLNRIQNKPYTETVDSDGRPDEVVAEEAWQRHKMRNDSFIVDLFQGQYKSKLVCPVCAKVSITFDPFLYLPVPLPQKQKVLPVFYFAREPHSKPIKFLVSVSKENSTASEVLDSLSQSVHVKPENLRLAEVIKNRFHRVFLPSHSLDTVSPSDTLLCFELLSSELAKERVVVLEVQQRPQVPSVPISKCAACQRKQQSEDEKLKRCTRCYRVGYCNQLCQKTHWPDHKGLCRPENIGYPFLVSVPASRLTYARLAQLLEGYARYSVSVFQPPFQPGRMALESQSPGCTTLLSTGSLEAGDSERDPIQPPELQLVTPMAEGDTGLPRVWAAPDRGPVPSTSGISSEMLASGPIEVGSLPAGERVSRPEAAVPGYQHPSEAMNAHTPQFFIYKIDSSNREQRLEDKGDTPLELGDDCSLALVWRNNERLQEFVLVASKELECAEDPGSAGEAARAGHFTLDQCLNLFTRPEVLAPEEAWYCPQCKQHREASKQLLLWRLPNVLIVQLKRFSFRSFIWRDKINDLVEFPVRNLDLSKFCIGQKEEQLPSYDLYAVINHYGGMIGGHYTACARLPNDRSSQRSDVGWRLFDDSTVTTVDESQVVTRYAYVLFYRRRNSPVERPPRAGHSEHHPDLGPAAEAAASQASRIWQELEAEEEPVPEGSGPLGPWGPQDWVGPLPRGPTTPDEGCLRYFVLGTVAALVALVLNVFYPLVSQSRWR
Procedure, shortened: as §1

USP24 = USP24 (UniProt Q9UPU5)
USP24, sequence (Q9UPU5 whole entry): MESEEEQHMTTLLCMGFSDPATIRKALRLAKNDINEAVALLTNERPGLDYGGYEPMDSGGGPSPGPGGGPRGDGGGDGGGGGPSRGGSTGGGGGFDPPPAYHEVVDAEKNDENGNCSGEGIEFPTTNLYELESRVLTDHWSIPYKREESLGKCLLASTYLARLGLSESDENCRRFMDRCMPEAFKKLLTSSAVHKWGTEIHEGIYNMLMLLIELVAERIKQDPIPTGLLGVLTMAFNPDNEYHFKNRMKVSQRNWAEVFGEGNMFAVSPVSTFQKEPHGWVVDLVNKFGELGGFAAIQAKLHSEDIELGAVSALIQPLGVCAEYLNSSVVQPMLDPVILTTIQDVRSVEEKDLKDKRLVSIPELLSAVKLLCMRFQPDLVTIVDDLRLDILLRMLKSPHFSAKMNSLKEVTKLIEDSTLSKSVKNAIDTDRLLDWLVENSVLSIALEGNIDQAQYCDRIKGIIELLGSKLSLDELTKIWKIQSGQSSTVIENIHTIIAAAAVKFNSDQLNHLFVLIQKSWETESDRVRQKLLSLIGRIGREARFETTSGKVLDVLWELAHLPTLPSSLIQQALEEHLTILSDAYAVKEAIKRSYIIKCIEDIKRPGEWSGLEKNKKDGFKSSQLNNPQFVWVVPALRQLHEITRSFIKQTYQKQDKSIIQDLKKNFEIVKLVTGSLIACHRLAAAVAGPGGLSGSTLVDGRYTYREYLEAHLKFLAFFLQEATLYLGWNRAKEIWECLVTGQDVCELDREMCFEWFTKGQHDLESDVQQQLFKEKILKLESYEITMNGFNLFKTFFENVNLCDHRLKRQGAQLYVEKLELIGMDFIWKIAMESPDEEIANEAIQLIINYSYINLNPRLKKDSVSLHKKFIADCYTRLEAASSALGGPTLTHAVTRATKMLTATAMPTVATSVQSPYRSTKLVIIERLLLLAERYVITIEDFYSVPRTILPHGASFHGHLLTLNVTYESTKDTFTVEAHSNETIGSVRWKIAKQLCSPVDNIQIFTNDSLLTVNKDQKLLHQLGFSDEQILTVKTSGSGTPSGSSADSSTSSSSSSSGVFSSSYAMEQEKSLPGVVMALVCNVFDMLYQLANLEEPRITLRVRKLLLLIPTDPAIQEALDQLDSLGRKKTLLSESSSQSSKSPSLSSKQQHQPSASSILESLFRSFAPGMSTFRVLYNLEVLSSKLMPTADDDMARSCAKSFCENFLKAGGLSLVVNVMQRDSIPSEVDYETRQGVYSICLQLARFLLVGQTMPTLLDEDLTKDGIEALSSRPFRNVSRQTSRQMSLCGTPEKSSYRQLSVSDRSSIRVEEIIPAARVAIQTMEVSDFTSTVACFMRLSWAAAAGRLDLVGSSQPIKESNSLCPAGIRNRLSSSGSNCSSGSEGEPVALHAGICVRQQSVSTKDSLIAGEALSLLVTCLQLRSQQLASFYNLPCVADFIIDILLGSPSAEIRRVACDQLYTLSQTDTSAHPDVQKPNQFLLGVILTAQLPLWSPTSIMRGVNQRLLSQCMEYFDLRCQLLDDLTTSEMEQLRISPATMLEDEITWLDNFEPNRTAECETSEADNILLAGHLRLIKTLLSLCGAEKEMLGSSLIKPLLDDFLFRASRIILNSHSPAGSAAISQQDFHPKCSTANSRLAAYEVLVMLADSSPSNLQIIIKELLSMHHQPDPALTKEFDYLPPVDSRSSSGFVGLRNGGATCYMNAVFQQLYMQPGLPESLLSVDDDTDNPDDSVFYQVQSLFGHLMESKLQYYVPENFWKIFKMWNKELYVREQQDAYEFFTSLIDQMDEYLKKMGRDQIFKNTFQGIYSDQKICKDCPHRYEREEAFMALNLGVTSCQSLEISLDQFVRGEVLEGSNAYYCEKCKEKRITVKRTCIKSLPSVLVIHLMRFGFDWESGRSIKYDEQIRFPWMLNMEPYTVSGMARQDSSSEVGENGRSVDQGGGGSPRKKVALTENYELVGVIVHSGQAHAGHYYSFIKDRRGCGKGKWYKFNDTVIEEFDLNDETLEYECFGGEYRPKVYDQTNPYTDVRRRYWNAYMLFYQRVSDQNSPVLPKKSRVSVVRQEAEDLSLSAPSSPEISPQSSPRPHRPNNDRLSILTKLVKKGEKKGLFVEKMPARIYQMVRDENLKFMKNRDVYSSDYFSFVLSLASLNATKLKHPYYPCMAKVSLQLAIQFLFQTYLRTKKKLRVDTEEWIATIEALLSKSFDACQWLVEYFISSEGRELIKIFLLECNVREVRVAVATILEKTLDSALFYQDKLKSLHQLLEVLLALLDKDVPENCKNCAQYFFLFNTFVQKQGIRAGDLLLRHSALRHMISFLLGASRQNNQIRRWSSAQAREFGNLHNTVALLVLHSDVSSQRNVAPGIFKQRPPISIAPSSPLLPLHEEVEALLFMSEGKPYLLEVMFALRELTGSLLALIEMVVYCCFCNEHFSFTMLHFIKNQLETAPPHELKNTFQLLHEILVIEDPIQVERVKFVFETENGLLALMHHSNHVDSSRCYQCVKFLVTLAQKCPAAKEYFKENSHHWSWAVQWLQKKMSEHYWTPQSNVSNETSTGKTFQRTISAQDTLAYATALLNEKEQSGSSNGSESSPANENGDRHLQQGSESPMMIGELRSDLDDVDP
Procedure, shortened: as §1

USP25 = target: T2, USP25 (UniProt Q9UHP3)
T2 sequence (whole entry): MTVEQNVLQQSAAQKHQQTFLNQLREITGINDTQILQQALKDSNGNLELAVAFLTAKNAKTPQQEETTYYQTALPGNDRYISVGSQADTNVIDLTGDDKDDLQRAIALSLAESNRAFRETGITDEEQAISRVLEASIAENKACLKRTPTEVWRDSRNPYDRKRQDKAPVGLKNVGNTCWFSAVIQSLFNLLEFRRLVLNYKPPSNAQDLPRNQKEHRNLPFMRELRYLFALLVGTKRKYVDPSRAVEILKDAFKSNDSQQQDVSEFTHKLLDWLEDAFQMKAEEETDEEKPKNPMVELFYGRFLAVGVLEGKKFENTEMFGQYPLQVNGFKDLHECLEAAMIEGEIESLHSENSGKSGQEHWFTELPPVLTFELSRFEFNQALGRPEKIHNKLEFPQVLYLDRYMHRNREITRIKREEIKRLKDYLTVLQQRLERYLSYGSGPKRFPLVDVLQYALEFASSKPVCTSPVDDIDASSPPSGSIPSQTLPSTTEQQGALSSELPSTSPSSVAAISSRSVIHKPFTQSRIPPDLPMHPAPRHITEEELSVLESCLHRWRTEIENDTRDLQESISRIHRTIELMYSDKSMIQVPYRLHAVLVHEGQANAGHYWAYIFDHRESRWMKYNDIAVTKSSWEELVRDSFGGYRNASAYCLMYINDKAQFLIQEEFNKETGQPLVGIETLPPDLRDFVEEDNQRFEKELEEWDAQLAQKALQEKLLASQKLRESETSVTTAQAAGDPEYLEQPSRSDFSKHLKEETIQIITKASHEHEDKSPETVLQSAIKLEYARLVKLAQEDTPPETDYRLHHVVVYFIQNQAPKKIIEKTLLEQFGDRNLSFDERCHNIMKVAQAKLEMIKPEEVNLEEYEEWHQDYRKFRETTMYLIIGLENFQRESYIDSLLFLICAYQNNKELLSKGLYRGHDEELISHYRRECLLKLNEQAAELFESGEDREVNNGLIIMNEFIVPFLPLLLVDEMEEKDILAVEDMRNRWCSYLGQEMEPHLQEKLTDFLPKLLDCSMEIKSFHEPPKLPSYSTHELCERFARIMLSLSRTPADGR
Procedure, shortened: as §1

USP28 = target: T3, USP28 (UniProt Q96RU2)
T3 sequence (whole entry): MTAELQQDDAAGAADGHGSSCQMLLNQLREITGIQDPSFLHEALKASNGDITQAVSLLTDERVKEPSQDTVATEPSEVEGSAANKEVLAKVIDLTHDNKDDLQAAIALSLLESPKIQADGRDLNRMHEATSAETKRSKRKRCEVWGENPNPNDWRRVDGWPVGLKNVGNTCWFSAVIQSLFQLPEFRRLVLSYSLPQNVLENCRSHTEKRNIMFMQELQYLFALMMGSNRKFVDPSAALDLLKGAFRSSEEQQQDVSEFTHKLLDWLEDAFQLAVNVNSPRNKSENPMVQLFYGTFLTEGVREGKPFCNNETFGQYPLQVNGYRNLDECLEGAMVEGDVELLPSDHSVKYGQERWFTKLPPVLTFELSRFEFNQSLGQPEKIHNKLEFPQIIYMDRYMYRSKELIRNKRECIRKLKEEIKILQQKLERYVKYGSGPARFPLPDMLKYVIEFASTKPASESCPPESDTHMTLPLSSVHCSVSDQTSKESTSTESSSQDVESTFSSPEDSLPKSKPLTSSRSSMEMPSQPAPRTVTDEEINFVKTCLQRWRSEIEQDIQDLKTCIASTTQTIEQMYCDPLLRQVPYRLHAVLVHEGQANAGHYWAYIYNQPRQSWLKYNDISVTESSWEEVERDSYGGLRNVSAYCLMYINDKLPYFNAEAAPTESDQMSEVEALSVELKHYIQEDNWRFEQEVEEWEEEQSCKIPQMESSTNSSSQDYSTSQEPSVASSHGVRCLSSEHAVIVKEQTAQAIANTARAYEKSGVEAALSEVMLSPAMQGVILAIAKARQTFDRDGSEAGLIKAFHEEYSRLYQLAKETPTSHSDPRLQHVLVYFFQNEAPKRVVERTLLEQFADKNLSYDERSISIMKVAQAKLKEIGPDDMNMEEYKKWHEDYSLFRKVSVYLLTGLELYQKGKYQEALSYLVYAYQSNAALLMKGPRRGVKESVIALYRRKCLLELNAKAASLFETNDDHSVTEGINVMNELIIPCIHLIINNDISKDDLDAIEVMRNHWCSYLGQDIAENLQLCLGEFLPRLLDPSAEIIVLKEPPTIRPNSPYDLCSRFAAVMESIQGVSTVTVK
Procedure, shortened: as §1

Measured: log2 ratio of Biotin-Ahx-Ub-VS probe labelling

Cc1nc(-c2cccc(NC(=O)CCl)c2)cs1
inactive: USP16 -0.418 | USP19 -0.375 | USP24 -0.903 | USP25 -0.554 | USP28 -0.634
